Activity calls are given as the source filed them. Unless noted, the rule behind the calls is not given here.
Experiments:
[1] = HepG2 liver cancer cell viability effects, profiling panel, resazurin fluorescence, 24 h, PK04 Diversity Set (AID 1172); settings: higher = more signal
[2] = basal S. cerevisiae growth modulation, no modifier, primary screen, OD600, strain BY4716, 24 h, basal condition (AID 1173); settings: OD600, 24 h, higher = more signal, called active from +8 up or from −8 down
[3] = MM1S myeloma cell viability, profiling panel, resazurin fluorescence, basal, 24 h, PK04 Diversity Set (AID 1174); settings: higher = more signal, called active from +8 up or from −8 down;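 note: MM1S multiple myeloma cell line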
[4] = target: Dihydroorotate dehydrogenase (quinone), mitochondrial (Plasmodium falciparum (isolate 3D7)) (UniProt Q08210); test: PfDHODH enzyme inhibitors, primary screen, biochemical, C-terminal His tag, absorbance 600 nm (AID 1175); settings: DCIP absorbance 600 nm, higher = more signal, called active from +8 up or from −8 down;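 note: recombinant parasite enzyme with a five histidine tag at its C terminus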
Sequence of Dihydroorotate dehydrogenase (quinone), mitochondrial (Plasmodium falciparum (isolate 3D7)) (Q08210 whole entry, looked up): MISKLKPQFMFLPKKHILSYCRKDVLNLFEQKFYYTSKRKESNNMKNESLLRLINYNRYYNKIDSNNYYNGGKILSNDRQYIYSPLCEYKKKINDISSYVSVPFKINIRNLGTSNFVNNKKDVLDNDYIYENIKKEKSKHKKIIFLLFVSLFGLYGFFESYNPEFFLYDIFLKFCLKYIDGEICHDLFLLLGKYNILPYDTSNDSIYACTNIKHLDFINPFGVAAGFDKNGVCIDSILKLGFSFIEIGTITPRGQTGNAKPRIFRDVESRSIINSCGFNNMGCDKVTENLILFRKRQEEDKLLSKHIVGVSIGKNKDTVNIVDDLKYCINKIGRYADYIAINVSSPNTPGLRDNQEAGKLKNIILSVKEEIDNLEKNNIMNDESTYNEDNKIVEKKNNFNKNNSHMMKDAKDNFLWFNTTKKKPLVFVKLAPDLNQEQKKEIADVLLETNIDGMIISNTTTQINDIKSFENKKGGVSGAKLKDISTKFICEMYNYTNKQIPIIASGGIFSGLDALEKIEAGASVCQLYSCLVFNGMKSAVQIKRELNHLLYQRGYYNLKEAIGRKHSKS

[5] = P. aeruginosa biofilm formation inhibitors, primary screen, strain PAO1, LB-PBS medium, absorbance 600 nm (AID 1176); settings: P. aeruginosa PAO1 growth/biofilm, A600, 12 h; higher = more signal
[6] = S. cerevisiae RM11-1a growth modifiers, primary screen, strain RM11-1a, OD600, basal, 24 h (AID 1177); settings: OD600, 24 h, higher = more signal, called active from +8 up or from −8 down;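 note: cultures grown under basal conditions with no added stressor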
[7] = E. coli acrAB mutant growth effects, primary screen, E. coli filamentation inducers, strain DRC39, OD650, 24 h (AID 1178); settings: higher = more signal, called active from +8 up or from −8 down;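 note: growth measured as culture turbidity by optical density at 650 nm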
[8] = E. coli acrAB mutant growth effects, primary screen, E. coli filamentation inducers, strain DRC39, OD650, 48 h (AID 1179);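 note: screen aims at cell division blockers that make cells filament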; settings: E. coli DRC39 delta-acrAB growth, higher = more signal, called active from +8 up or from −8 down
[9] = RPMI8226 myeloma cell viability, profiling panel, resazurin fluorescence, basal, 24 h, PK04 Diversity Set (AID 1180); settings: higher = more signal;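 note: RPMI8826 multiple myeloma cell line at 5000 cells per well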
[10] = target: E3 ubiquitin-protein ligase XIAP (Homo sapiens) (UniProt P98170); test: XIAP binders, primary screen, biophysical, small-molecule microarray, fluorescence 635 nm (AID 1181); settings: small-molecule microarray binding, higher = more signal;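 note: score merges 667 nm emission and signal to noise over triplicate slides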
Sequence of E3 ubiquitin-protein ligase XIAP (Homo sapiens) (P98170 whole entry, looked up): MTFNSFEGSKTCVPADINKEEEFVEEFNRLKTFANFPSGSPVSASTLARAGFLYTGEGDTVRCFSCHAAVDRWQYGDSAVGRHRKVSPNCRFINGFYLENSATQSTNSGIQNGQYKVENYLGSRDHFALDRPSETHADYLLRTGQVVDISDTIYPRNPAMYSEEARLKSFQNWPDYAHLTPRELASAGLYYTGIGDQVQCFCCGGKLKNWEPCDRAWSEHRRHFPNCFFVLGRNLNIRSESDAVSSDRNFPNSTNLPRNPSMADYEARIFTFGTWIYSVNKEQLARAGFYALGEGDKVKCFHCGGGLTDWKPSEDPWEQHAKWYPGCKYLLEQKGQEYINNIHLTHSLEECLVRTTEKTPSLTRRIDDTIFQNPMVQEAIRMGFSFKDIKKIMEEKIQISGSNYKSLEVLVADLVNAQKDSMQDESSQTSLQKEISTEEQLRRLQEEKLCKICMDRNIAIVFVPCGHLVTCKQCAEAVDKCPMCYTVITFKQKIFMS

[11] = tested on: XIP peptide (Xip251-270) binding; test: small-molecule binders of XIP peptide, primary screen, biochemical, small-molecule microarray, fluorescence 635/667 nm, 0.1 µg/mL protein (AID 1182); settings: fluorescent protein binding, 635 nm, higher = more signal, called active from +8 up or from −8 down
XIP peptide (Xip251-270) = test: small-molecule binders of XIP peptide, primary screen, biochemical, small-molecule microarray, fluorescence 635/667 nm, 0.5 µg/mL protein (AID 1183); settings: small-molecule microarray binding, fluorescence 635 nm; higher = more signal
[12] = Plasmodium falciparum growth inhibition, primary screen, strain 3D7, DAPI fluorescence, 100 nL (AID 1184);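 note: parasites grown inside human red blood cells in medium with human serum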; settings: P. falciparum 3D7 growth, 3 d, higher = more signal
[13] = target: Homeobox protein Hox-A13 (Mus musculus) (UniProt Q62424); test: inhibitors of HoxA13-DNA binding, primary screen, biochemical, fluorescence polarization, labeled oligonucleotide (AID 1185); settings: 15 min, higher = more signal, called active from +8 up or from −8 down
Sequence of Homeobox protein Hox-A13 (Mus musculus) (Q62424 whole entry, looked up): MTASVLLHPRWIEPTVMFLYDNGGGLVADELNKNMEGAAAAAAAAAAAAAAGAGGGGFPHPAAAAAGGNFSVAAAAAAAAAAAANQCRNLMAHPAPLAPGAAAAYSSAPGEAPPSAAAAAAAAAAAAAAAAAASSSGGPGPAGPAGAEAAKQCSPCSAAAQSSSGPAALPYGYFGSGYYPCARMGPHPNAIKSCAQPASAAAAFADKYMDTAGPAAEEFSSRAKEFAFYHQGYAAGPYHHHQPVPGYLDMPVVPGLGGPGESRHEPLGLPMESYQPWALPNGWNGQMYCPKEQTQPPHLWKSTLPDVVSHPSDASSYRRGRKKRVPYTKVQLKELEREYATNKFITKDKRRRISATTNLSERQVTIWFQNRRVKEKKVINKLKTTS

[14] = inhibitors of hydroxyurea-induced Chk1 phosphorylation, primary screen, imaging, HeLa, phospho-Chk1 antibody, percent positive cells (AID 1186); settings: hydroxyurea-induced phospho-Chk1 immunofluorescence imaging, higher = more signal
[15] = inhibitors of hydroxyurea-induced Chk1 phosphorylation, primary screen, imaging, HeLa, phospho-Chk1 nuclear intensity (AID 1187); settings: hydroxyurea-induced phospho-Chk1 immunofluorescence imaging, higher = more signal

| SMILES | z-score [1] | z-score [2] | z-score [3] | composite z-score [4] | z-score [5] | z-score [6] | z-score [7] | z-score [8] | z-score [9] | composite z-score [10] | composite z-score [11] | composite z-score (XIP peptide (Xip251-270)) | z-score [12] | z-score [13] | z-score [14] | z-score [15] |
| --- | --- | --- | --- | --- | --- | --- | --- | --- | --- | --- | --- | --- | --- | --- | --- | --- |
| COCCOC(=O)N1C(=O)[C@@]2(c3cc(C#CC4=CCCCC4)ccc31)[C@H](c1ccccc1OCCO)N1[C@H](c3ccccc3)[C@H](c3ccccc3)OC(=O)[C@H]1[C@@H]2C(=O)NC[C@H](O)c1ccccc1 | -1.14 | 0.861 (inactive) | -2.19 (inactive) | -0.158 (inactive) | 1.92 (inactive) | 2.08 (inactive) | -0.609 (inactive) | -0.255 (inactive) | -3.52 | -0.0476 | 1.57 (inactive) | 0.742 | -1.93 | 0.449 (inactive) | 0.0064 (inactive) | -0.175 (inactive) |
| [N-]=[N+]=NCc1ccccc1[C@H]1OC(c2ccc(OCCCO)cc2)=N[C@@]1(Cc1ccccc1N=[N+]=[N-])C(=O)NCC(O)CO (some centres undefined) | -0.144 | -1.39 (inactive) | -0.898 (inactive) | -0.407 (inactive) | 0.758 (inactive) | 0.313 (inactive) | -0.0245 (inactive) | -0.188 (inactive) | -1.06 | 0.133 | 0.665 (inactive) | 0.603 | -2.31 | -4.17 (inactive) | -0.266 (inactive) | 0.0665 (inactive) |
| COc1ccc(C(=O)Nc2ccc(CN3C(=O)[C@]4(O[C@H](CC(=O)N5Cc6ccccc6C[C@H]5CO)[C@@H]([Si](C)(C)c5ccc(OC)cc5)[C@@H]4C)c4ccccc43)cc2)cc1 | -1.61 | 0.496 (inactive) | -1.13 (inactive) | -2.72 (inactive) | 0.0002 (inactive) | 2.48 (inactive) | -1.14 (inactive) | -1.09 (inactive) | -0.839 | -0.239 | 1.22 (inactive) | 0.775 | -2.31 | 0.247 (inactive) | 0.714 (inactive) | 0.329 (inactive) |
| CCCC[C@@H]1C[C@H]1[C@@H](NC(=O)c1cccs1)c1ccccc1C(F)(F)F | -0.119 | 0.866 (inactive) | -0.186 (inactive) | -0.271 (inactive) | 0.591 (inactive) | 0.742 (inactive) | -0.561 (inactive) | -0.469 (inactive) | 0.276 | 0.99 | 0.269 (inactive) | 0.305 | -1.27 | 0.322 (inactive) | -0.0139 (inactive) | 0.364 (inactive) |

From PubChem BioAssay
